Data reported in PubChem BioAssay (EPA / NIEHS).
“And” between values parts separate entries of the source, which are not always exact repeats. Equal values may be shown once. The source made the active and inactive calls. The calls were made as follows: active = hit-call score of the fitted dose curve at least 0.9, where 1 is the maximum; inactive = score below 0.9.

Read-out: Vascular cell adhesion molecule 1 (VCAM1), VCAM1 (gene 7412)
Experiment: BSK_MyoF_VCAM1: BioMAP Diversity Plus: MyoF Assay for Vascular cell adhesion molecule 1 (VCAM1) Biomarker Activity (AID 2284231)
Conditions: primary human lung fibroblasts
Procedure, shortened: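 ELISA readout of VCAM-1 on human lung fibroblast cultures 24 hours after dosing, analyzed for signal gain relative to DMSO. Overt cytotoxicity was checked by sulforhodamine B total-protein staining in parallel cultures.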

Row | Compound | outcome | AC50
1 | OCc1c[nH]c2ccccc12 | inactive | 
2 | NCC(F)(F)C(F)(F)C(F)(F)C(F)(F)F | inactive | 
3 | FC(F)=C(F)C(F)(F)C(F)(F)C(F)(F)C(F)(F)C(F)(F)C(F)(F)F | inactive | 
4 | Cc1cccc(O)c1C | inactive | 
5 | O=C(Cl)C(F)(F)C(F)(F)C(F)(F)C(=O)Cl | inactive | 
6 | OCCC(F)(F)C(F)(F)C(F)(F)C(F)(F)F | inactive | 
7 | FC(F)(F)C(F)(F)C(F)(F)C(F)(F)C(F)(F)C(F)(F)I |  | 25.3 µM (active) and 40.7 µM (active)
8 | O=S(=O)(O)CCC(F)(F)C(F)(F)C(F)(F)C(F)(F)C(F)(F)C(F)(F)F | inactive | 
9 | OC(O)(C(F)C(O)(O)C(F)(F)F)C(F)(F)F | inactive | 
10 | S=P(N1CC1)(N1CC1)N1CC1 | inactive | 
11 | FC(F)C(F)(F)COCC1CO1 (stereo unspecified) | inactive | 
12 | FC(F)(F)COC(OCC(F)(F)F)OCC(F)(F)F | inactive | 
13 | C[Si](C)(C)C(F)(F)C(F)(F)C(F)(F)F | inactive | 

Test system: not listed separately
Experiment: UKN4_HCS_LUHMES_cell_viability: Viability Assessment in the University of Konstanz (UKN) Leist Lab Neurite Outgrowth Assay in human LUHMES cells (UKN4) (AID 2284232)
Conditions: not given
Procedure, shortened: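 Cells switched to differentiation medium at day 0, replated on day 2 in medium lacking cAMP and GDNF, and compound-treated once attached. Live staining began 23.5 h later, imaging followed at 24 h.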

Row | Compound | outcome
14 | NC(=O)N1c2ccccc2C=Cc2ccccc21 | inactive
15 | Nc1ccn([C@@H]2O[C@H](CO)[C@@H](O)[C@@H]2O)c(=O)n1 | inactive
16 | CCCC(CCC)C(=O)O | inactive
